Hits are enriched below; roughly 2.8% of the tested compounds scored in any of these assays.
Pol eta inh-1 = qHTS for Inhibitors of Polymerase Eta; DNA polymerase eta (Homo sapiens), Q9Y253; recombinant Pol eta, fluorescent DNA replication assay; Potency, µM (top dose mostly 114 µM), most hits filed as inhibitors; 390,000 compounds, 1.2% hits; AID 588591, 2011
Target sequence (Q9Y253 whole entry, looked up): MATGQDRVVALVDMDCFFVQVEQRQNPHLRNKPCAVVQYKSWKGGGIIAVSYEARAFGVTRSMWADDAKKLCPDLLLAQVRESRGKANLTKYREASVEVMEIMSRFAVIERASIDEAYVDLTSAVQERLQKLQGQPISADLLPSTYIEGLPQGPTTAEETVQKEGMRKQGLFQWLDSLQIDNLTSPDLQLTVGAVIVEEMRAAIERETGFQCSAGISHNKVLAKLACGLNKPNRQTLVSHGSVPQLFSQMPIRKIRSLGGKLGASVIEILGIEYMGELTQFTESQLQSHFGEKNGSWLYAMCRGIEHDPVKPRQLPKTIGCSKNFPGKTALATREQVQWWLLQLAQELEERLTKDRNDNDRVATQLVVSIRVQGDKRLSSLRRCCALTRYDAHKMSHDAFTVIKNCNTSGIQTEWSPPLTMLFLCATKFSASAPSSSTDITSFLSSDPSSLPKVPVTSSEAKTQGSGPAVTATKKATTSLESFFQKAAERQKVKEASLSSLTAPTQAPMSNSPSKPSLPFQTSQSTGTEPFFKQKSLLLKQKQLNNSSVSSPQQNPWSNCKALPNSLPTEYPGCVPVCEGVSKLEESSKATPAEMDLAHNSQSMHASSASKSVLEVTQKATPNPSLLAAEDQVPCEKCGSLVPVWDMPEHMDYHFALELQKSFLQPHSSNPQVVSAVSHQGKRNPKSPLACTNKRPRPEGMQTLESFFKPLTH
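Pol eta (10 nM) was preincubated with compounds for 15 min at room temperature, after which fluorescent replication substrate (50 nM final) was added to start the reaction. Fluorescence was read kinetically at 0 and 10 min.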
POLI inh = qHTS for Inhibitors of Polymerase Iota; DNA polymerase iota (Homo sapiens), Q9UNA4; Pol iota fluorescent replication assay, 10 min; Potency, µM (highest dose often 115 µM), hits mostly inhibitors; 390,000 compounds, 1% hits; AID 588590, 2011
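Pol iota at 10 nM preincubated 15 min with compounds at room temperature; reaction started with fluorescent substrate, 50 nM final. Fluorescence read kinetically at 0 and 10 min; buffer-only wells as negative control.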
POLB inh = qHTS Assay for Inhibitors of DNA Polymerase Beta. P06746. Pol beta primer extension/strand displacement, fluorescence kinetic. Potency, µM (series often up to 114 µM), actives largely listed as inhibitors. 340,000 compounds, 1.3% hits
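Reaction started by 50 nM substrate onto compound-treated Pol beta (10 nM, 15 min preincubation, room temperature); plates read at 0 min and 10 min. Normalized concentration-effect data fitted by four-parameter Hill equation.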
Pol kappa inh-1 = qHTS for Inhibitors of Polymerase Kappa | purified Pol kappa, fluorescent DNA synthesis assay, 10 min | Potency, µM (top dose mostly 107 µM), actives largely listed as inhibitors | 400,000 compounds, 0.53% hits | AID 588579, 2011
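First, compounds were pin-transferred onto 10 nM Pol kappa. After 15 min at room temperature, substrate was added to 50 nM final. Fluorescence was then measured kinetically at 0 and 10 min.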
WRN inhibitor = qHTS for Inhibitors of WRN Helicase; WRN helicase unwinding, fluorescent forked duplex, kinetic; 360,000 compounds, 0.46% hits; AID 651768, 2012; Bifunctional 3'-5' exonuclease/ATP-dependent helicase WRN (Homo sapiens), Q14191; Potency, µM (series often up to 114 µM), hits mostly inhibitors; also: nearly all actives have a fitted effect of over 55% in size
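WRN at 20 nM final preincubated with compound 15 min at room temperature; reaction started with 100 nM fluorophore/quencher forked duplex oligonucleotide and 2 mM ATP final. Unwinding followed kinetically by red fluorescence (ex 525, em 598 nm).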
PI5P4Ka inh = qHTS for Inhibitors of phosphatidylinositol 5-phosphate 4-kinase (PI5P4K); max response, %; AID 652105, 2013; 330,000 compounds, 1.2% hits; PI5P4Kalpha enzyme, ADP-Glo luminescence, 60 min; hits give low values; active = max response of -50% or lower; inconclusive = between -30% and -50%; inactive = -30% or higher; also: value at the top dose of about 77 µM
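Single end-point luminescence (ADP-Glo) quantified ADP from PI5P4Kalpha turnover; ATP 5 microM final, 1 h at RT, 0.1% CHAPS and 0.28 mM EGTA in HEPES pH 7.4.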
GALK confirm = Confirmation Assay for Inhibitors of Human Galactokinase (GALK). shares compounds with Pol eta inh-1. purified GALK, Kinase-Glo ATP depletion luminescence. Potency, µM (highest dose often 115 µM), usual class: inhibitors. 150 compounds, 70% hits. AID 2015, 2009
GALK redox cs = Confirmatory Assay for Inhibitors of Human Galactokinase (GALK): Phenol-HRP redox assay counterscreen; shares compounds with Pol eta inh-1; Phenol red-HRP H2O2 redox cycling, absorbance 600 nm; Potency, µM (series often up to 115 µM), hits mostly inhibitors; 150 compounds, 40% hits
HEK293 viability = Secondary Assay for Inhibitors of Human Galactokinase (GALK): HEK-293 Cell Viability Assay; AID 2547, 2010; shares compounds with Pol eta inh-1; 170 compounds, 10% hits; Potency, µM (titrated, usually from 46.1 µM), hits mostly inhibitors; HEK-293 viability, ATP luminescence (CellTiter-Glo), 24/48 h
Pol kappa inh-2 = qHTS for Inhibitors of Polymerase Kappa: Confirmatory Assay for Cherry-picked Compounds; shares compounds with Pol eta inh-1; purified Pol-kappa, fluorescent strand-displacement substrate; Potency, µM, usual class: inhibitors; 920 compounds, 76% hits
Pol eta inh-2 = qHTS for Inhibitors of Polymerase Eta: Confirmatory Assay for Cherry-picked Compounds | shares compounds with Pol eta inh-1 | Pol eta primer extension, TAMRA/BHQ fluorescence, 10 min | Potency, µM, hits mostly inhibitors | 2,600 compounds, 64% hits
Numbers stand for hits; – = inactive; ? = inconclusive; · = no result given; [ ] = dose if it differs, or a comment. Unless noted, calls follow the shape of the dose curve; as a rule, active = well fitted curve in the direction sought with a large enough effect; inconclusive = small, poorly fitted or top-dose-only effect, or another doubt; inactive = no such curve, though single readings can be large; an effect the other way counts as inactive or inconclusive.

SMILES	Pol eta inh-1	POLI inh	POLB inh	Pol kappa inh-1	WRN inhibitor	PI5P4Ka inh	Pol eta inh-2	others
O=C(c1cccc(S(=O)(=O)N2CCN(c3ccccc3)CC2)c1)N1CCCCCCC1	–	–	·	–	–	–	·
CC1=NN(c2ccc(C)cc2)C(=O)/C1=C/c1ccc(-c2cc([N+](=O)[O-])ccc2O)o1	20µM	20µM	7.1µM	79µM	?	-94	?	Pol kappa inh-2=17
Cn1c(CNC(=O)c2ccc3c(c2)OCO3)nnc1SCC(=O)Nc1ccc(F)cc1F	–	–	–	–	–	–	·
O=C(O)c1cccc(N2CCCC2)c1	?	?	–	–	–	–	76
ClCc1nc2ccccc2c2ccccc12	–	–	–	–	–	–	·
O=C1C(C2=C(O)c3ccccc3C2=O)=Nc2ccccc21	32µM	–	–	–	–	·	·	GALK confirm=24µM;GALK redox cs=15µM;HEK293 viability=–
Cc1ccc(CNC(=O)c2c[nH]n3c(=O)c(Cc4ccc(Cl)cc4)c(C)nc23)cc1	?	–	?	–	·	·	·
CC1(C)CC(=O)C2=C(C1)NC(Nc1nc3ccccc3o1)=NC2c1cccc(O)c1 (stereo not drawn)	·	–	·	–	·	·	·	HEK293 viability=?
CSC1=NSC2=NC(=O)/C(=C/c3coc4ccccc4c3=O)C(=N)N12	14µM	–	40µM	?	35µM	-61	·	Pol kappa inh-2=67
CCCc1cc(=O)oc2cc(C)c3c(-c4cccc(OC)c4)coc3c12	–	–	–	–	·	·	·
Cc1ccc([C@@H]2CC=C(C(=O)O)[C@H](c3ccc(C(C)(C)C)cc3)N2S(=O)(=O)c2ccc(C)cc2)cc1	89µM	?	·	–	–	–	·	Pol kappa inh-2=?
COc1ccc(-c2noc(-c3nnn(-c4cc(C)ccc4C)c3N)n2)cc1	–	–	–	–	·	·	·
O=C(NCCSCc1cccc(Cl)c1)C1CCN(S(=O)(=O)Cc2ccccc2)CC1	–	–	–	–	·	·	·
Cc1ccc(-c2ccc(CCC(=O)O)n2-c2ccc(C)c(Cl)c2)cc1	–	–	?	–	·	·	·
Cc1noc(C)c1S(=O)(=O)Nc1ccc(C(=O)Nc2ccc(OC(F)(F)F)cc2)cc1	–	–	–	–	–	–	·	GALK confirm=33µM;GALK redox cs=–;HEK293 viability=?
Cc1ccc(C(=O)OCC(=O)c2ccc(CC(=O)N3CCOCC3)s2)cc1C	13µM	22µM	·	79µM	–[11.6 µM]	?	?
O=C(NCc1ccco1)c1cccs1	?	?	–	–	–	–	·
COc1cc2c(NC3CCN(C(C)C)CC3)nc(N3CCCN(C)CC3)nc2cc1OCCOCCN(C)C	·	?	·	–	·	·	·
Cc1ccc(C(=O)N/C(=C\c2ccc(Cl)cc2)C(=O)NCCN2CCOCC2)cc1	–	–	–	–	–	–	·	GALK confirm=–;GALK redox cs=–;HEK293 viability=–
COc1ccc(OC)c([C@@H]2Nc3ccc(C(=O)O)cc3[C@@H]3C=CC[C@@H]32)c1	35µM	–	–	–	·	·	85	Pol kappa inh-2=34
C#Cc1ccc([C@H]2C=C(C(=O)O)O[C@@H](OCc3ccc(CO)cc3)C2)cc1	35µM	?	28µM	?	–	–	·	Pol kappa inh-2=42
CCOC(=O)CN1C(=O)S/C(=C/c2ccc(C)o2)C1=O	–	–	–	–	–	–	·
C[N+](C)(C)c1ccc(/C=C/c2ccnc3ccccc23)cc1	·	–	·	–	·	·	·
O=C(Nc1cc([N+](=O)[O-])ccc1O)c1cccc(C(=O)Nc2cc([N+](=O)[O-])ccc2O)c1	?	–	–	–	–[11.6 µM]	–	?
CC1(C)N=C(Nc2nc3ccccc3o2)NC2=C1C(=O)CCC2	·	·	·	·	·	·	·	HEK293 viability=–
SMILES	Pol eta inh-1	POLI inh	POLB inh	Pol kappa inh-1	WRN inhibitor	PI5P4Ka inh	Pol eta inh-2	others
Cc1ccc(C(=O)N/C(=C/c2ccco2)C(=O)NCc2ccco2)cc1	32µM	?	35µM	?	?	–	76	Pol kappa inh-2=60
COc1ccc(C(=O)Nc2cccc(-c3nc4cccnc4s3)c2C)c(OC)c1	–	79.4µM	–	?	·	·	·	Pol kappa inh-2=47.4
Cc1[nH]c(=O)[nH]c(=S)c1C(=O)Nc1ccc(Cl)c(Cl)c1	–	–	·	–	–	?	·
O=C1NN(c2cccc(Br)c2)C(=O)/C1=C/c1ccc(-c2cc([N+](=O)[O-])ccc2O)o1	10µM	?	?	79µM	?	-86	30
Cc1ccnc(NS(=O)(=O)c2ccc(NC(=O)c3ccc(N4C(=O)CCC4=O)cc3)cc2)n1	8.9µM	?	?	?	?	-64	67
Cc1c(CCOC(=O)c2ccc(N3CCOCC3)c([N+](=O)[O-])c2)sc[n+]1CC#N	50µM	?	?	–	–	–	?	Pol kappa inh-2=75
CC(C(=O)c1ccccc1)[n+]1ccc(Cl)c2ccc(Cl)cc21 (stereo not drawn)	·	–	·	–	·	·	·
O=C(COc1ccc([N+](=O)[O-])cc1)Nc1nnc(-c2cccnc2)s1	40µM	18µM	16µM	?	–	-66	?	Pol kappa inh-2=47
CCOc1ccc(/C=c2\sc3nc(-c4ccco4)nn3c2=O)cc1OCC	14µM	?	–	?	?	–	?
